Here are results for seven compounds from PubChem BioAssay (Tox21).

Test [1] is described as follows: qHTS assay to identify aromatase inhibitors - cell viability counter screen (AID 743084;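 further: cells stimulated with testosterone during compound exposure; nearly all actives have a fitted effect of over 55% in size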; further: potency means the concentration at half of the fitted maximal effect). (Quantitative high-throughput screening tests each substance at several concentrations.)
For test [2], the target named is Aryl hydrocarbon receptor (Homo sapiens) (UniProt P35869). Kind of test: qHTS assay to identify small molecule that activate the aryl hydrocarbon receptor (AhR) signaling pathway (AID 743085).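 Further: HG2L7.5c1 human HepG2 liver cells with stably integrated DRE-driven firefly reporter; series mostly up to about 70 µM; nearly all actives have a fitted effect of over 15% in size.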 A digest of the protocol:
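Luminescence (ONE-Glo) from a dioxin-responsive-element luciferase reporter in HG2L7.5c1 HepG2 cells after 24 hr compound exposure at 37C; viability measured by CellTiter-Fluor fluorescence beforehand.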

Test [3] is described as follows: qHTS assay to identify small molecule that activate the aryl hydrocarbon receptor (AhR) signaling pathway - cell viability counter screen (AID 743086). Further: nearly all actives have a fitted effect of over 45% in size. Further: potency means the concentration at half of the fitted maximal effect. A digest of the protocol: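 Cytotoxicity counter screen: CellTiter-Fluor signal (30 min, 37 C) in 4000 HepG2 cells/well carrying the DRE-luciferase reporter, following 24 h compound exposure at 37 C.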
Test [4] in a line: qHTS assay to identify small molecule antagonists of the peroxisome proliferator-activated receptor gamma (PPARg) signaling pathway - cell viability counter screen (AID 743194). Further: nearly all actives have a fitted effect of over 55% in size. Further: potency means the concentration at half of the fitted maximal effect. The procedure, abridged: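 Viability was measured as CellTiter-Glo luminescence in GeneBLAzer PPARg UAS-bla HEK293H cells. These cells had been exposed 17 h at 37 C to compounds together with rosiglitazone at 50 nM final, with the beta-lactamase readout taken in the same wells.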

Test [5] in a line: qHTS assay for small molecule agonists of the antioxidant response element (ARE) signaling pathway (AID 743202; active means well fitted activation curve with a large enough effect in the signal ratio in the repeat runs, not every such curve was filed as active; the % refers to the signal ratio). A digest of the protocol:
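After 16 hours of compound treatment at 37 C, HepG2 cells with a stably integrated ARE-driven beta-lactamase reporter were loaded 2 hours at room temperature with LiveBLAzer B/G FRET substrate and fluorescence intensity measured.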

Test [6] is described as follows: qHTS assay for small molecule agonists of the antioxidant response element (ARE) signaling pathway - cell viability counter screen (AID 743203; calls by dose curve; further: nearly all actives have a fitted effect of over 55% in size; further: potency means the concentration at half of the fitted maximal effect). A digest of the protocol:
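Measured in the same wells as the beta-lactamase ARE reporter, this read-out is CellTiter-Glo luminescence from HepG2 ARE-bla cells given compounds for 16 hrs.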

The nature of test [7]: qHTS assay for small molecule activators of the heat shock response signaling pathway - cell viability counter screen (AID 743209). Further: nearly all actives have a fitted effect of over 50% in size. Further: potency means the concentration at half of the fitted maximal effect. A digest of the protocol: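 Same-well multiplex: after 2.5 h room-temperature incubation with LiveBLAzer B/G substrate and fluorescence reading, CellTiter-Glo reagent was added to HSE-bla HeLa cells that had received compound for 5 h at 37 C; luminescence read after 30 min.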

A short description of test [8]: qHTS assay to identify small molecule agonists of the peroxisome proliferator-activated receptor delta (PPARd) signaling pathway - cell viability counter screen (AID 743211). Further: nearly all actives have a fitted effect of over 55% in size. Further: potency means the concentration at half of the fitted maximal effect. A digest of the protocol: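 Viability was measured as CellTiter-Glo luminescence (30 min, room temperature) in the same wells as the beta-lactamase readout. GeneBLAzer PPARd UAS-bla HEK293H cells received compound after 5 h plating and were incubated 17 h at 37 C.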

Test [9] has as its target Peroxisome proliferator-activated receptor delta (Homo sapiens) (UniProt Q03181). Kind of test: qHTS assay to identify small molecule agonists of the peroxisome proliferator-activated receptor delta (PPARd) signaling pathway (AID 743212; calls by dose curve; further: potency means the concentration at half of the fitted maximal effect). A digest of the protocol: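 Beta-lactamase reporter readout: a ratiometric FRET signal from the LiveBLAzer substrate after 2 h at room temperature. Compound exposure at 37 °C in PPARδ-bla HEK293H cells driven by an upstream activator sequence.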

The nature of test [10]: qHTS assay to identify small molecule antagonists of the peroxisome proliferator-activated receptor delta (PPARd) signaling pathway - cell viability counter screen (AID 743213). Further: nearly all actives have a fitted effect of over 50% in size. Further: potency means the concentration at half of the fitted maximal effect. A digest of the protocol: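 CellTiter-Glo was added to PPARd-bla HEK293H wells following 17 h compound treatment in the presence of 300 nM L165041. Luminescence was recorded after 30 min at room temperature.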

The nature of test [11]: qHTS assay to identify small molecule agonists of the farnesoid-X-receptor (FXR) signaling pathway - cell viability counter screen (AID 743218). Further: nearly all actives have a fitted effect of over 45% in size. Further: potency means the concentration at half of the fitted maximal effect. A digest of the protocol:
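Readout: CellTiter-Glo luminescence, 30 min RT, multiplexed after the FXR-bla FRET reading. HEK 293T FXR-UAS-bla cells received compound 5 h post-plating and were incubated 16 h at 37 C.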

For test [12], the target named is Bile acid receptor (Homo sapiens) (UniProt Q96RI1). The test is described as follows: qHTS assay to identify small molecule agonists of the farnesoid-X-receptor (FXR) signaling pathway (AID 743220; active means well fitted activation curve with a large enough effect in the signal ratio in the repeat runs, not every such curve was filed as active; the % refers to the signal ratio). The procedure, abridged:
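FXR-UAS-bla HEK 293T cells carrying a UAS-driven beta-lactamase reporter were plated for 5 h at 37C/5% CO2, then exposed to DMSO-dissolved Tox21 10K compounds for 16 h at 37C. A LiveBLAzer B/G FRET substrate was loaded for 2 h at room temperature before fluorescence reading.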

Test [13] can be described thus: qHTS assay to identify small molecule antagonists of the farnesoid-X-receptor (FXR) signaling pathway - cell viability counter screen (AID 743221; active means well fitted cell-killing curve with a large enough effect in the repeat runs, not every such curve was filed as active; further: nearly all actives have a fitted effect of over 50% in size; further: potency means the concentration at half of the fitted maximal effect). The procedure, abridged:
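Cytotoxicity counter screen run in the FXR-bla reporter wells: HEK 293T cells exposed to compound with 50 uM (final) chenodeoxycholic acid for 16 h, 37 C, then viability measured by CellTiter-Glo luminescence after 30 min, room temperature.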

In test [14] the target is Vitamin D3 receptor (Homo sapiens) (UniProt P11473). The test is described as follows: qHTS assay to identify small molecule antagonists of the vitamin D receptor (VDR) signaling pathway (AID 743223; active means well fitted inhibition curve with a large enough effect in the signal ratio in the repeat runs, not every such curve was filed as active; the % refers to the signal ratio; further: potency means the concentration at half of the fitted maximal effect). A digest of the protocol: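 Antagonist mode: compound added to VDR-bla cells alongside agonist 1alpha,25-dihydroxyvitamin D3 (3 nM final), incubation 16 h at 37C. Read-out is LiveBLAzer FRET fluorescence, 2 h at room temperature.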

A short description of test [15]: qHTS assay for small molecule activators of the heat shock response signaling pathway (AID 743210; active means well fitted activation curve with a large enough effect in the signal ratio in the repeat runs, with a control signal flat, not every such curve was filed as active; the % refers to the signal ratio; further: series mostly up to about 63 µM). The procedure, abridged: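 Compound exposure lasted 5 h at 37 C in HeLa cells carrying a heat-shock-element-driven beta-lactamase reporter. Read-out: fluorescence intensity after 2.5 h room-temperature loading with LiveBLAzer B/G FRET substrate.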
The target of test [16] is Vitamin D3 receptor (Homo sapiens) (UniProt P11473). The test is described as follows: qHTS assay to identify small molecule agonists of the vitamin D receptor (VDR) signaling pathway (AID 743222; calls by dose curve; further: potency means the concentration at half of the fitted maximal effect). A digest of the protocol: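 Following 4 h attachment at 37C, VDR-bla cells (2,000 per well) received DMSO-dissolved compounds or controls. After 16 h incubation, LiveBLAzer B/G FRET substrate was added and fluorescence read 2 h later at room temperature.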

The target in test [17] is Peroxisome proliferator-activated receptor gamma (Homo sapiens) (UniProt P37231). Kind of test: qHTS assay to identify small molecule agonists of the peroxisome proliferator-activated receptor gamma (PPARg) signaling pathway (AID 743094; active means well fitted activation curve with a large enough effect in the signal ratio in the repeat runs, not every such curve was filed as active; the % refers to the signal ratio; further: potency means the concentration at half of the fitted maximal effect). A digest of the protocol: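 Cell-based bla reporter, HEK293H background, PPARg-driven UAS. Pre-incubation 5 h, 37C, 5% CO2. Compound 17 h, 37C. Substrate 1 h RT; fluorescence.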

The target in test [18] is Peroxisome proliferator-activated receptor delta (Homo sapiens) (UniProt Q03181). The test is described as follows: qHTS assay to identify small molecule antagonists of the peroxisome proliferator-activated receptor delta (PPARd) signaling pathway (AID 743215; active means well fitted inhibition curve with a large enough effect in the signal ratio in the repeat runs, not every such curve was filed as active; the % refers to the signal ratio;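 further: cells stimulated with agonist L165041 at 300 nM final during compound exposure; series mostly up to about 62 µM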). A digest of the protocol: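 Fluorescence from cleaved LiveBLAzer B/G FRET substrate (2 h, room temperature) reports PPARd-driven beta-lactamase in HEK293H UAS-bla cells. Cells had been treated 17 h at 37 C with compound plus 300 nM final L165041.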

Test [19] has as its target Peroxisome proliferator-activated receptor gamma (Homo sapiens) (UniProt P37231). Kind of test: qHTS assay to identify small molecule antagonists of the peroxisome proliferator-activated receptor gamma (PPARg) signaling pathway (AID 743191; calls by dose curve; further: series mostly up to about 63 µM; nearly all actives have a fitted effect of over 30% in size). A digest of the protocol:
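Beta-lactamase reporter under UAS control in HEK293H PPARg-bla cells; compound treatment 17 h at 37C. Read-out: fluorescence intensity after 1 h room-temperature incubation with LiveBLAzer B/G FRET substrate.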

Several values for one entry are separate records, joined by “and”; a condition that tells them apart may be missing. Equal values may be shown once. Results filed as inconclusive are left out. A number with no mark means an inactive call. Activity calls are given as the source filed them. Unless noted, the call rests on the fitted dose curve; in most records, active means well fitted curve in the direction sought with a large enough effect in the repeat runs; inconclusive means weak or mixed curves; inactive means no such curve, though single readings can be large; an effect the other way counts as inactive or inconclusive.
On the % scale 0 is the no-effect control and ±100 the full control effect.

Chain of Vitamin D3 receptor (Homo sapiens) (P11473 whole entry, looked up): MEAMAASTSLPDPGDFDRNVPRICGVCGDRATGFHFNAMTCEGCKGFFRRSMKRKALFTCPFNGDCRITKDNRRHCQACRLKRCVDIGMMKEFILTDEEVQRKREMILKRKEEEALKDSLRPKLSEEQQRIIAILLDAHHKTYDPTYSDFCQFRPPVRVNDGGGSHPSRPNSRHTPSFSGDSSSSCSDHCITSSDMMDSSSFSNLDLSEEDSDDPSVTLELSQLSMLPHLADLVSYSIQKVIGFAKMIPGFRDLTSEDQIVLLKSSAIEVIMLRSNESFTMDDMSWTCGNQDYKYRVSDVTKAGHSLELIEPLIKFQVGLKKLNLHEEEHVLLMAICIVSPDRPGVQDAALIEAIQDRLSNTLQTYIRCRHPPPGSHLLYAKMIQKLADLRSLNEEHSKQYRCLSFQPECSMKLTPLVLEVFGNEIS
Chain of Bile acid receptor (Homo sapiens) (Q96RI1 whole entry, looked up): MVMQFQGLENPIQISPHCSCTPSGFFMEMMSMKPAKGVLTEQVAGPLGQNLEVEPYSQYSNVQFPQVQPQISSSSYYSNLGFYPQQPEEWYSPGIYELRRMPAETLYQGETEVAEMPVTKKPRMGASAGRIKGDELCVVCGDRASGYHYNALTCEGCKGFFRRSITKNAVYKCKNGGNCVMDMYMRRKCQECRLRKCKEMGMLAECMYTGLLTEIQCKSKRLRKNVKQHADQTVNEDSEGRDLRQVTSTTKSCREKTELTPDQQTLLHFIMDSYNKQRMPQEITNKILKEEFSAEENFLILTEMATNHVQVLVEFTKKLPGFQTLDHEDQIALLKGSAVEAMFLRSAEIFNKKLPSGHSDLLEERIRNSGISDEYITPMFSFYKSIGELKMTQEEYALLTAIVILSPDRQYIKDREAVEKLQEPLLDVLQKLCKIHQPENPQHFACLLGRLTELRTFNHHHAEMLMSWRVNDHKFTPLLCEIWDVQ
Chain of Peroxisome proliferator-activated receptor gamma (Homo sapiens) (P37231 whole entry, looked up): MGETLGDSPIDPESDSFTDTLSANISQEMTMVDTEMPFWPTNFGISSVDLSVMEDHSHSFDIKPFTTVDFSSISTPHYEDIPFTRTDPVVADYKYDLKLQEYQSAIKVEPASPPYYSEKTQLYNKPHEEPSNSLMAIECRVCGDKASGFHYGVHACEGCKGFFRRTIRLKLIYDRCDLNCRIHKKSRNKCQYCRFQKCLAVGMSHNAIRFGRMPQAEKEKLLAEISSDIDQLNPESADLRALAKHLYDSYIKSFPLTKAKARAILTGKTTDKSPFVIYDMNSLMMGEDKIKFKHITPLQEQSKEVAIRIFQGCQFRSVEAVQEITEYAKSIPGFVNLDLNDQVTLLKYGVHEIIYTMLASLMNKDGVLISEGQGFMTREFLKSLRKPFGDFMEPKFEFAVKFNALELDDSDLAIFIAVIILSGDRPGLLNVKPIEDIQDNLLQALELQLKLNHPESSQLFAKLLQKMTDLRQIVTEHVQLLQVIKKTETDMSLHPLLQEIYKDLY
Chain of Peroxisome proliferator-activated receptor delta (Homo sapiens) (Q03181 whole entry, looked up): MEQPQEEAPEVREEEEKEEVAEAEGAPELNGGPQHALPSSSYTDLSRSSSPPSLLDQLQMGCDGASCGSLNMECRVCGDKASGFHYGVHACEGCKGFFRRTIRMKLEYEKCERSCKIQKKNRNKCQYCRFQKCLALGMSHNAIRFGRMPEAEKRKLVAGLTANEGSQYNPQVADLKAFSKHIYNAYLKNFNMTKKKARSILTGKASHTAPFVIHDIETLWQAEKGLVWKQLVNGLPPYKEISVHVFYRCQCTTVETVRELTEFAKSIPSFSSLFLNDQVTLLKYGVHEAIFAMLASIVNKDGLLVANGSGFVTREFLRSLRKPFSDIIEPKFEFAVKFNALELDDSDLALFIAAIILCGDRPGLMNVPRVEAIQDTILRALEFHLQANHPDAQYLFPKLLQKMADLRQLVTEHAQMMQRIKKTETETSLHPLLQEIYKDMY
Chain of Aryl hydrocarbon receptor (Homo sapiens) (P35869 whole entry, looked up): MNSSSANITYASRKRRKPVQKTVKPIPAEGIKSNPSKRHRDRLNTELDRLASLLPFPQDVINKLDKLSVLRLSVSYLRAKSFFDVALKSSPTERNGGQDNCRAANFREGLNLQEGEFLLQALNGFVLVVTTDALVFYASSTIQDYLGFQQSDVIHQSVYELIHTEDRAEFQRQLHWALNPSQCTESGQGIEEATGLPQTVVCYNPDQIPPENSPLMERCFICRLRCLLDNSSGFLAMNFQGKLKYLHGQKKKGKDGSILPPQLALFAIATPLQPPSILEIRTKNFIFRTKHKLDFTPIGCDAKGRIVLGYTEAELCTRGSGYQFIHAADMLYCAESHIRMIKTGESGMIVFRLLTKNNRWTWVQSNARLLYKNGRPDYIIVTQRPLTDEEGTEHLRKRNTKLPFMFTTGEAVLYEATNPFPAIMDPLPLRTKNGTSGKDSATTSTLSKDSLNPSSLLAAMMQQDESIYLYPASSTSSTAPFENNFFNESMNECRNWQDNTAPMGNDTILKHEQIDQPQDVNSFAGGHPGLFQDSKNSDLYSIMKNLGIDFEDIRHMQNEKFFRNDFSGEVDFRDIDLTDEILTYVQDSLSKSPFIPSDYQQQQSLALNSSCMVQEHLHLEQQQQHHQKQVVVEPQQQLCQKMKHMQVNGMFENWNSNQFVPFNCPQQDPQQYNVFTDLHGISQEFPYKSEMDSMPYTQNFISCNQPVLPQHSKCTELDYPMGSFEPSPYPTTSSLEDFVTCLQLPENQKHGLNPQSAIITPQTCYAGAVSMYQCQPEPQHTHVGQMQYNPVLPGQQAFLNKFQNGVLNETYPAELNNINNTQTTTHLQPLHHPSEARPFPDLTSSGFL

For the compound `CCN(Cc1c(F)cccc1Cl)c1c([N+](=O)[O-])cc(C(F)(F)F)cc1[N+](=O)[O-]`, the Potency entry in [1], in [2], in [3], in test [4], in [5] and in [6] was “inactive” each time. Also, the Potency entry in test [7], in [9] and in [14] was “inactive” in each case. In addition, the Potency in [8] is 17.4 µM (active); in [10], 17.4 µM (active); in [11], 19.5 µM (active); in [13] it was 21.9 µM (active). The outcome in test [12] was inactive.

For the compound `C/C=C/C=C/C(=O)O`, the Potency entry in test [1], in test [2], in test [3], in [4], in [6] and in test [7] was “inactive” each time. The Potency result in test [8], in test [10], in test [11], in [13], in test [16] and in test [14] was “inactive” in each case. Moreover, the activation in test [5] was 7.69% [at 8.36 µM]. For the same compound, the call in [15] was inactive.

In the case of `C=CCc1ccc(O)c(OC)c1`, the Potency entry in test [1], in test [2], in [3], in test [17], in test [4] and in test [5] was “inactive” throughout. In addition, the Potency result in [6], in [7], in [8], in test [9], in [10] and in test [11] was “inactive” each time. The Potency result in test [13] was “inactive”. Further, the compound was classed as inactive in test [15].

Consider `COc1ccc2c(c1)c(CC(=O)O)c(C)n2C(=O)c1ccc(Cl)cc1`, for which the Potency entry in test [1], in [2], in test [3], in test [4], in [5] and in test [6] was “inactive” in each case. For the same compound, the Potency result in test [7], in [8], in test [10], in [11] and in [13] was “inactive” each time. In addition, the compound was called inactive in [15].

Regarding `CCCCCCCCCCCCCCCC[N+](C)(C)Cc1ccccc1`, the Potency was 26.6 µM (active) and 49.4 µM (active) in test [1]; 29.8 µM (active) in [3]; 25.3 µM (active) and 17.7 µM (active) and 33.5 µM (active) in test [4]; 63.1 µM (active) and 49.4 µM (active) and 29.8 µM (active) in [6]; 50.5 µM (active) and 44.4 µM (active) and 23.7 µM (active) in test [7]; 31.9 µM (active) and 8.86 µM (active) and 18.8 µM (active) in [8]. Further, the Potency in test [10] was 22.6 µM (active) and 9.94 µM (active) and 13.3 µM (active); in test [11], 25.3 µM (active) and 22.3 µM (active) and 13.3 µM (active); in [13], 63.6 µM (active) and 25 µM (active) and 16.8 µM (active); in [14], 63.6 µM (active) and 49.8 µM (active). Besides, the Potency entry in [2], in test [17], in test [18] and in test [16] was “inactive” each time. Also, in [12], the result was inactive.

Take `C[C@](N)(Cc1ccc(O)c(O)c1)C(=O)O`: the Potency result in [1], in test [2], in test [3], in [17], in [19] and in [4] was “inactive” each time. Besides, the Potency entry in [5], in test [6], in [7], in test [8], in test [10] and in [11] was “inactive” each time. Moreover, the Potency result in test [13], in test [16] and in test [14] was “inactive” throughout.

In the case of `Cc1cc(=O)oc2cc(O)ccc12`, the Potency result in test [1], in [2], in test [3], in test [4], in [6] and in test [7] was “inactive” throughout. For the same compound, the Potency entry in test [8], in test [10], in [11] and in test [13] was “inactive” throughout. Moreover, the Potency in test [17] was 49 µM (active); in test [9], 43.6 µM (active) and 26.6 µM (active); in [16], 21.1 µM (active).
